Shown are actives, neighbours in structure and some others; about 1.8% of the full set was active somewhere.
MBD2 inh: blocks human MBD2 binding to methylated DNA | inhibition, % at 4.4 µM | TR-FRET, MBD2 binding to methylated oligonucleotide | actives 0.31% (n = 370,000) | Q9UBB5 | AID 686964; in the data active = inhibition above about 13%
UBC13 polyUb: human UBC13 polyubiquitination inhibition | actives 0.47% (n = 330,000) | P61088 | inhibition, % at 20 µM | UBC13 polyubiquitin chain formation, TR-FRET; in the data active = inhibition above about 45%, passing the limit was not always enough
Neddyl block: cullin neddylation inhibition. P61081+Q13564. TR-FRET cullin neddylation, biochemical. calls only at 25 µM. actives 0.58% (n = 360,000); in the data active = inhibition above about 36%
UHRF1 MBD2 ctr: UHRF1 methyl-DNA binding inhibition | actives 0.75% (n = 370,000) | Q96T88 | inhibition, % at 4.4 µM | UHRF1 binding to methylated oligo, TR-FRET; in the data active = inhibition above about 21%;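 note: UHRF1 SRA domain binding a hemimethylated CpG hairpin DNA probe; 0% = median of test compound wells and 100% = reference inhibitor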
Target sequence (Q96T88 whole entry, looked up, the tested form may be a part): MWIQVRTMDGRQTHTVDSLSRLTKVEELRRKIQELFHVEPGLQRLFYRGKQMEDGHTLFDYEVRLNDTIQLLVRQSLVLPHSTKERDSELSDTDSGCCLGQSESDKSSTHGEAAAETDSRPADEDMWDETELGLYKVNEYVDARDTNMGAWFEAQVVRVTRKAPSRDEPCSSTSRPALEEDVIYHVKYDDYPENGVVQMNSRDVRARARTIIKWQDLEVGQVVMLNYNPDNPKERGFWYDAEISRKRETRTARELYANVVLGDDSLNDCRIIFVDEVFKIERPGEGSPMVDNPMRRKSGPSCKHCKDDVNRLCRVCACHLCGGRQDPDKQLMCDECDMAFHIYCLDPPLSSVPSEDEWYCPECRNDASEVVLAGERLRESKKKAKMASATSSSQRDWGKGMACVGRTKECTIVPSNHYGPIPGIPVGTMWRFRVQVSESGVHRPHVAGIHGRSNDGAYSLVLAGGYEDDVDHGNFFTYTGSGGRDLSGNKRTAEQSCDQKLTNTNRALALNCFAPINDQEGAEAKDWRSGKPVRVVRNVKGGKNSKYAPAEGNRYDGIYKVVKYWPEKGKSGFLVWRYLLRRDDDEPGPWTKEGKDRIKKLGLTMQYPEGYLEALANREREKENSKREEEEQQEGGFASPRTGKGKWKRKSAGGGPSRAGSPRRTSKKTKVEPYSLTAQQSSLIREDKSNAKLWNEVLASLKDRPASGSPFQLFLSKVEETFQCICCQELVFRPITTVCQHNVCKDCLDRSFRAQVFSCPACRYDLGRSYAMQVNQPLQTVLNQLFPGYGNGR
Starred values were filed as active, the others as inactive; i = inactive; x = no result shown; + = active, no number.

SMILES | MBD2 inh | UBC13 polyUb | Neddyl block | UHRF1 MBD2 ctr
O=C(NNC(=O)c1ccc([N+](=O)[O-])cc1)c1ccc(NS(=O)(=O)c2cccs2)cc1 | 1 | -19 | i | 1
CCOc1ccc2oc(C(=O)OCC(=O)N3CCCC(C)C3)c(C)c2c1 (centres undefined) | 4 | 13 | + | -1
CCCCn1c(=NC(=O)c2cccnc2)c(C(=O)OCC)cc2c(=O)n3ccccc3nc21 | 0 | x | x | -1
CCNc1nc(NCC)nc(N/N=C/c2ccc(OC)cc2)n1 | 3 | 5 | i | 53*
O=C(CNC(=O)c1cccs1)N/N=C/c1ccccc1[N+](=O)[O-] | -3 | 3 | i | 5
CC(=O)Nc1ccc(NC(=O)COC(=O)c2n[nH]c3ccccc23)cc1 | -2 | -3 | i | 32*
Cc1ccc(CNC(=O)OC2CC3CC2[C@H]2CCCCN2C3=O)cc1 (some centres undefined) | 1 | x | i | 4
CCOc1cc(C2NC(=O)NC(c3ccccc3)=C2C(C)=O)ccc1OC(C)=O (centres undefined) | 2 | -14 | i | 3
C#CCOCCOCCOCCNc1nc(N2CCN(C(=O)CCCCCCCCCCNC(=O)[C@@H](CCSC)n3cc(CCO)nn3)CC2)nc(N2CCN(C(=O)CCCCCCCCCCNC(=O)[C@@H]([C@H](C)O)n3cc(C)nn3)CC2)n1 | -2 | 22 | i | 0
O=C(Nc1ccc(F)cc1)c1ccc(S(=O)(=O)NCC2CCCO2)cc1 (centres undefined) | 2 | -7 | i | 2
COc1cc(O)c(C(C)=O)c(CC(=O)O)c1 | 10 | -1 | i | 28*
COc1ccc(-c2cc3c(=O)n(CC(=O)NCCCN4CCN(Cc5ccccc5)CC4)ncn3n2)cc1 | 5 | 5 | x | 3
CCCC(=O)N1CCN(c2ccc(NC(=S)NC(=O)CC)cc2)CC1 | -6 | 0 | i | 1
C#CCOCCOCCOCCNc1nc(N2CCN(C(=O)[C@H]([C@@H](C)CC)n3cc([C@@H](N)Cc4ccc(O)cc4)nn3)CC2)nc(N2CCN(C(=O)[C@H](CCCCN)n3cc([C@@H](N)CC(C)C)nn3)CC2)n1 | x | 97* | x | x
O=C(CBr)c1ccc([N+](=O)[O-])c(CS(=O)(=O)c2ccc(Cl)cc2)c1 | -7 | -18 | i | 70*
CCCn1c(=S)[nH]c2cc(C(=O)N3CCc4ccccc43)ccc2c1=O | -3 | -4 | i | 0
CC1CCN(CCc2nc3cc(NC(=O)COc4ccccc4)ccc3n2C)CC1 | 12 | -4 | i | 26*
CCOc1ccccc1NC(=O)C(OC(=O)c1ccc(CC)cc1)c1ccccc1 (centres undefined) | 4 | 22 | i | 17
CCOC(=O)c1sc(C)c2c(=O)n(Cc3ccc(Cl)cc3)c(C)nc12 | 2 | 3 | i | 0
CC1(OC(=O)c2cnc3ccccc3n2)C(=O)C=C2C=C(C3CC3)OC=C2C1=O (centres undefined) | x | -71 | x | x
CC(C)CNc1ccc2c(c1)OC[C@H](CC(C)C)NS2(=O)=O | 0 | x | x | 1
O=C(COC(=O)C1CCN(S(=O)(=O)c2ccc3c(c2)OCCO3)CC1)NC1CCS(=O)(=O)C1 (centres undefined) | 1 | -6 | i | 1
Cc1ccc(S(=O)(=O)N2CCOCC2)cc1NC(=O)CNCc1ccccn1 | 0 | -13 | i | 27*
Cc1cc(C)n2cc(CSc3nnc(N)s3)nc2n1 | 7 | 10 | i | 22*
Fc1cccc(CCN2CCNC[C@@H]2c2ccccc2)c1 | 2 | 6 | i | -4
SMILES | MBD2 inh | UBC13 polyUb | Neddyl block | UHRF1 MBD2 ctr
COc1ccccc1N(CC(O)Cn1c2ccccc2c2ccccc21)S(=O)(=O)c1ccccc1 (centres undefined) | 7 | 4 | i | 21*
O=C1CC(c2ccc(O)cc2)Oc2cc(O)cc(O)c21 (centres undefined) | 0 | 0 | i | -1
C#CCOCCOCCOCCNc1nc(N2CCN(C(=O)CCCCCCCCCCNC(=O)[C@H]([C@@H](C)CC)n3cc(CCCCN=C(N)N)nn3)CC2)nc(N2CCN(C(=O)CCCCCCCCCCNC(=O)[C@H](CCCN=C(N)N)n3cc(C[C@@H](C)CC)nn3)CC2)n1 | x | 129* | x | x
CC(C)C[C@@H](CNCC(=O)[C@H](Cc1c[nH]c2ccccc12)NC(=O)c1[nH]cnc1C(=O)N[C@H](CN)CC(C)C)NC(=O)c1nc[nH]c1C(=O)N[C@@H](CC(=O)O)C(=O)O | 9 | x | i | 22*
CCOC(=O)c1c(C)[nH]c(C(=O)N(C)CC(=O)Nc2ccc(OC)cc2)c1C | 0 | 3 | i | 21*
O=C(Nc1ccccc1C(F)(F)F)NC1(C(=O)N2CCOCC2)CCCCC1 | 16* | x | i | 34*
CCN1C[C@@H]2[C@@H]3C(=O)N(C)C(=O)[C@@H]3[C@](CC)(C(=O)OC)N2C1=NCc1ccccc1 | 10 | x | i | 21*
COc1ccc(N2CC(C(=O)N/N=C/c3ccc([N+](=O)[O-])cc3)CC2=O)cc1 (centres undefined) | -3 | -10 | i | -1
Cc1noc(C)c1NC(=O)N(C)C[C@@H]1Oc2ncc(C#CC3CC3)cc2C(=O)N([C@@H](C)CO)C[C@@H]1C | -1 | x | i | 0
COc1cc(-c2cccc([C@H]3[C@@H]4C=CC[C@@H](C)[C@@H]4C(=O)N3Cc3ccccc3)c2)cc(OC)c1OC | 6 | x | i | 46*
Cc1cc(Oc2ccc(C#N)cc2)nc(N2CCOCC2)n1 | 11 | 4 | i | 21*
C=CCn1c(SCC(=O)Nc2nncs2)nnc1-c1ccco1 | 1 | -5 | i | 1
Cn1c(=O)c2nc(Cl)c(-c3ccccc3)nc2n(C)c1=O | 6 | 4 | i | 1
COc1ccc(N(CC(=O)N2CCN(c3ccc(Cl)cc3)CC2)S(=O)(=O)c2c(C)n[nH]c2C)cc1 | 3 | 14 | i | 2
CC(=O)c1ccc(N(CC(=O)Nc2cc(C)on2)S(=O)(=O)c2ccc(C)cc2)cc1 | -8 | -11 | i | 1
O=C(CSc1nc2ccccc2c(=O)n1-c1ccccc1)N1CCc2ccccc2C1 | 7 | -10 | i | 28*
CCN(CC)C(=O)C1=C(C)N(Cc2ccc(OC)cc2)C(=O)C(CC(=O)NCCN2CCOCC2)C1 (centres undefined) | 9 | x | i | 22*
CC(OC(=O)Cn1[nH]c(=O)c2ccccc2c1=O)C(=O)Nc1ccc(F)cc1Cl (centres undefined) | 13 | 4 | i | 50*
CCCC(C)NC(=O)c1ccc2[nH]c3c(c2c1)CC(C)CC3 (centres undefined) | 1 | 4 | i | 1
Cc1ccc(C2=NC(=O)/C(=C/c3cc(O)c(O)c(Br)c3)S2)cc1 | 38* | -22 | i | 50*
OCc1cn(-c2ccccc2)nc1-c1ccc2c(c1)OCCO2 | -3 | 4 | i | 0
O=C(N/N=C/c1ccccc1)c1[nH]ncc1Br | -4 | 2 | i | 0
Cc1ccc(-c2nc3ccccc3[nH]2)cn1 | -4 | 2 | i | -2
C[C@@H]1CN=C2N(CCNC(=O)CCC3CCCCC3)[C@H](Cc3ccc(O)cc3)CN21 | 3 | 14 | i | 4
COCCNC(=O)CCc1ccc(S(=O)(=O)Nc2ccc(C)cc2)cc1 | -1 | 16 | i | 8
SMILES | MBD2 inh | UBC13 polyUb | Neddyl block | UHRF1 MBD2 ctr
Oc1ccccc1/C=N/NC(=S)NC1CC2CC1C1C=CCC21 (centres undefined) | -6 | 19 | + | -2
Cc1ccc(C(=O)O)cc1N=Cc1cc(Br)cc(Br)c1O | x | x | + | x
Nc1ccc2nc(-c3ccccn3)[nH]c2c1 | -1 | 7 | i | -5
Cc1[nH]c2ccccc2c1/C=N/NC(=O)c1cc(C(C)C)[nH]n1 | 2 | -6 | i | 25*
Cc1cc(C)cc(CC(=O)N2CCC2(C)C(=O)NS(=O)(=O)c2cccc(F)c2)c1 (centres undefined) | -1 | x | i | 21*
Cc1ccc2ccc(C(Nc3cccc(C(F)(F)F)c3)c3cccnc3)c(O)c2n1 (centres undefined) | -7 | -9 | + | 0
CC(C)C(=O)NC(=S)Nc1ccc(S(=O)(=O)Nc2ccccc2)cc1 | 0 | 5 | i | -4
COc1cc(/C=C(\C#N)C(=O)NCC2CCCO2)ccc1OCC(=O)O (centres undefined) | 1 | -2 | i | 2
COc1ccc(OC)c(-c2cc(C(=O)N/N=C/c3ccc(F)cc3)c3ccccc3n2)c1 | -2 | -2 | + | -1

Screening results deposited in PubChem by several laboratories.
